This excerpt belongs to a sample that is enriched for hits.
ST2 IL33 inh – inhibitors of human ST2 (IL1RL1) binding to IL-33, primary screen, biochemical, AlphaLISA; Interleukin-1 receptor-like 1 (Homo sapiens), Q01638; AID 1259354, 2018; AlphaLISA ST2-Fc/biotin-IL-33 interaction, 1 h; inhibition, % for hits at 17 µM; actives 2.3% (n = 78,000); in the data active = inhibition above about 30%
Target sequence (Q01638 whole entry, looked up): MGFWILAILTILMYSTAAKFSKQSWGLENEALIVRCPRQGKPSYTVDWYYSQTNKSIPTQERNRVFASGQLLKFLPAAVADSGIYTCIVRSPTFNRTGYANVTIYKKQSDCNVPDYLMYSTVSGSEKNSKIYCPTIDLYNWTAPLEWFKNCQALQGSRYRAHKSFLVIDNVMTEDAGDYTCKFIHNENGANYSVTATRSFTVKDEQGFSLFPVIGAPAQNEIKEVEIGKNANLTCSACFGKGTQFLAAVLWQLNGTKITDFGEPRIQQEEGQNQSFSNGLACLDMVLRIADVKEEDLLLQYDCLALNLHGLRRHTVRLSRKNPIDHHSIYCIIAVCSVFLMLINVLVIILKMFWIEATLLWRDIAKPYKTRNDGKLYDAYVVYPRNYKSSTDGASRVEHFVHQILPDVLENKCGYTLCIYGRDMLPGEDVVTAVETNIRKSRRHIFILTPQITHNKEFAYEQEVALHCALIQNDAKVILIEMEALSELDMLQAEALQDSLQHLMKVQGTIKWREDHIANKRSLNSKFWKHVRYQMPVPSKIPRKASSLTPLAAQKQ
Numbers stand for hits.

Results for OC[C@@H]1O[C@H](CNC2CCCCC2)[C@H](N2CCN(c3cccc(C(F)(F)F)c3)CC2)[C@@H]1O ?
ST2 IL33 inh: inactive

How did O=C(O)COc1ccc(C=C2C(=O)c3ccccc3C2=O)cc1Cl do in these assays?
ST2 IL33 inh: inactive

What do the screens show for `CC(=O)c1ccc(N2CN=c3s/c(=C\c4cccnc4)c(=O)n3C2)cc1`?
ST2 IL33 inh: inactive

Results for COc1c2c(cc3ccc(=O)oc13)C=CC(C)(C)O2 ?
ST2 IL33 inh: inactive

Results for CCc1ccccc1-c1nc(OC)nc(OC)n1 ?
ST2 IL33 inh: inactive

What do the screens show for `O=C1NC(=Nc2cccc(Br)c2)SC1(CO)CO`?
ST2 IL33 inh: inactive

What do the screens show for `COc1cccc(NC(=O)/C(C#N)=C\c2cn(Cc3ccc(F)cc3)c3ccccc23)c1`?
ST2 IL33 inh: inactive

How did CCC1CCCCN1Cc1c(C)[nH]c2ccccc2c1=O (configuration not stated) do in these assays?
ST2 IL33 inh: inactive

Results for CC(C)c1ccc(N2C(=O)C3C4C=CC(C4)C3C2=O)cc1 (configuration not stated) ?
ST2 IL33 inh: inactive

How did CN1c2ccccc2N(C)C1c1ccc2c(c1)OCO2 do in these assays?
ST2 IL33 inh: inactive

What do the screens show for `O=C1C=C(NC2CCCCC2)CC(c2ccccc2)C1` (configuration not stated)?
ST2 IL33 inh: inactive

What do the screens show for `O=c1[nH]c(CN2CCOCC2)nc2c1C1(CCCCC1)Cc1ccccc1-2`?
ST2 IL33 inh: inactive

How did O=c1oc2ccc(Br)cc2cc1-c1nnc(-c2ccccc2Br)o1 do in these assays?
ST2 IL33 inh: inactive

Results for CSC1=N/C(=C\c2ccccc2OCc2ccccc2)C(=O)S1 ?
ST2 IL33 inh: 64.0%

How did Cc1ccc(C2Nc3ccccc3NC3=C2C(=O)CCC3)o1 (configuration not stated) do in these assays?
ST2 IL33 inh: 32.0%

Results for CCCc1nnc(NC(=O)CN2CCCC2Cn2cccn2)s1 (configuration not stated) ?
ST2 IL33 inh: inactive

What do the screens show for `Cc1nc(-c2ccc(O)cc2)cs1`?
ST2 IL33 inh: inactive

Results for COc1ccccc1N1CCN(Cc2cc([N+](=O)[O-])c(O)c3ncccc23)CC1 ?
ST2 IL33 inh: 34%

What do the screens show for `COc1cccc(-c2ccccc2NC(=O)C2CCN(Cc3cccc4ncccc34)CC2)c1`?
ST2 IL33 inh: inactive

Results for CC(=O)N1CCN(c2ncccc2CNC(=O)Cc2c(C)[nH]c3ccccc23)CC1 ?
ST2 IL33 inh: inactive

What do the screens show for `CCN(CC)c1ccc(NS(=O)(=O)c2ccc(OC)cc2)cc1`?
ST2 IL33 inh: 35%

Results for O=C1CC(Sc2ccc(Br)cc2)C(=O)N1c1ccccc1 (configuration not stated) ?
ST2 IL33 inh: inactive

What do the screens show for `CCCOc1ccc2oc(=O)c3c(c2c1)CCCN3C(=O)CN1CCCC(C(=O)OCC)C1` (configuration not stated)?
ST2 IL33 inh: inactive

Results for CCn1ncc(Cl)c1C(=O)N1CCc2c(c(C(=O)O)nn2CC(C)C)C1 ?
ST2 IL33 inh: inactive

What do the screens show for `Cc1ccc(-n2c(=O)c3sccc3n(Cc3cc(=O)n4cc(Cl)ccc4n3)c2=O)cc1`?
ST2 IL33 inh: inactive

How did O=C(c1ccc(F)cc1)N(c1ccc(Br)cc1)C1C=CS(=O)(=O)C1 (configuration not stated) do in these assays?
ST2 IL33 inh: inactive

What do the screens show for `COc1ccccc1C(=O)N/C(=C\c1ccc2c(c1)OCO2)C(=O)NCc1ccco1`?
ST2 IL33 inh: inactive

What do the screens show for `FC(F)(F)c1cc(-c2ccccc2)nc(-n2cc(Br)cn2)n1`?
ST2 IL33 inh: inactive

How did CNCCC(=O)c1ccccc1 do in these assays?
ST2 IL33 inh: inactive

Results for O=C(Nc1ccc2[nH]c(=O)[nH]c2c1)C(c1ccccc1)c1ccccc1 ?
ST2 IL33 inh: inactive

What do the screens show for `C(=C\c1ccccc1)/Sc1ccc2ccccc2n1`?
ST2 IL33 inh: 34%

How did CC(NS(=O)(=O)c1ccc2c(c1)CCN2C(=O)C1CC1)c1ccccc1 (configuration not stated) do in these assays?
ST2 IL33 inh: inactive

Results for Cc1cccc2oc(-c3cccc(N=Cc4ccc(O)cc4O)c3)nc12 ?
ST2 IL33 inh: inactive

What do the screens show for `N#CC1=C2SCN(c3cccc(Cl)c3)CN2C(=O)CC1c1ccccc1F` (configuration not stated)?
ST2 IL33 inh: inactive

How did Cn1cc(CN2CCN(Cc3cccs3)C(CCO)C2)c(-c2ccccc2)n1 (configuration not stated) do in these assays?
ST2 IL33 inh: inactive

Results for O=C(O)[C@@H]1[C@H](C(=O)Nc2ccc(Cl)cc2Cl)[C@@H]2C=C[C@H]1C2 ?
ST2 IL33 inh: inactive

Results for O=C1NC(=Nc2ccc(O)cc2)S/C1=C\c1cccc(O)c1 ?
ST2 IL33 inh: inactive

Results for O=C(COc1ccccc1)OCC(=O)N1c2ccccc2Sc2ccccc21 ?
ST2 IL33 inh: inactive

What do the screens show for `CCOC(=O)C(C)(C)Sc1nc2c(c(=O)n1-c1ccc(OCC)cc1)SCC2`?
ST2 IL33 inh: 43%

How did Cc1sc2ncnc(Sc3nnnn3-c3ccccc3)c2c1C do in these assays?
ST2 IL33 inh: 44.0%

Results for O=C(Nc1nc2ccccc2s1)c1ccccc1F ?
ST2 IL33 inh: inactive

How did COc1cc(Br)c(/C=C2\C(=O)N(c3cccc(Cl)c3)N=C2C)cc1OC do in these assays?
ST2 IL33 inh: inactive

Compound activity: PubChem BioAssay, Paczesny and Yang Labs, IUPUI and University of Michigan
